Laboratory results: PubChem BioAssay AID1508624 (National Center for Advancing Translational Sciences (NCATS), 2021)
The whole screen tested about 48,000 compounds, of which about 120 (0.25%) were called active. Roughly 4% stayed inconclusive and do not appear here. Calls come from the whole dose curve; as a rule, active = well fitted activation curve with a large enough effect; inconclusive = small, poorly fitted or top-dose-only effect, or another doubt; inactive = no such curve, though single readings can be large or run the other way. Only a selection was taken, and actives are over-represented in it overall.

assay: Primary qHTS for Identification of Small Molecule Activators of Huntingtin-Antisense Promoter Activity; conditions: HEK293 HTT-AS promoter firefly luciferase reporter (activity 0% = vehicle and -100% = no light), 24 h; series mostly up to 57.5 µM; note: nearly all actives have a fitted effect of over 55% in size
Excerpt: Assay Provider: Russell L. Margolis M.D.
Department Neurology, Johns Hopkins University School of Medicine, Baltimore, MD
Huntington's Disease (HD) is a neurodegenerative disorder caused by a CAG repeat expansion in exon 1 of huntingtin (HTT). While there are currently no disease-modifying treatments for HD, recent efforts have focused on development of nucleotide-based therapeutics to lower HTT expression. As an alternative to siRNA or oligonucleotide methods, we hypothesized that suppression of HTT expression might be accomplished by small molecules that either (1) directly decrease HTT expression by suppressing HTT promoter activity or (2) indirectly decrease HTT expression by increasing the promoter activity of HTT-AS, the gene antisense to HTT that appears to inhibit expression of HTT.
We developed and employed a high throughput screen for modifiers of HTT and HTT-AS promoter activity using luminescent reporter HEK293 cells; of the 52,041 compounds tested, we identified 898 replicable hits. We used a rigorous stepwise approach to assess compound toxicity and the capacity of the compounds to specifically lower huntingtin protein in 5 different cell lines, including HEK293 cells, HD lymphoblastoid cells, mouse primary neurons, HD iPSCs differentiated into cortical-like neurons, and HD hESCs. We found no compounds which were able to lower huntingtin without lowering cell viability in all assays, though the potential efficacy of a few compounds at non-toxic doses could not be excluded.
SEQUENCE No. (1, 2, 3, etc.); […] (e.g., Cells, Incubation, Reagent, etc.); VALUE and DESCRIPTION.
1; Reagent; 4 uL; 2,500 Hek293 luciferase reporter cells per wells
3; Compound; 23 nL; Control inhibitor / compound library
5; Reagent; 2.5 uL; Firefly Luc reagent; Dual-Glo Luciferase Reporter Assay System (Promega)
6; Time; 10 min; room temperature incubation
7; Detection; Luminescence; FLuc
NOTES (numbers refer to sequence above)
1; High-throughput screening, measuring luminescence from a Hek293 luciferase reporter, was performed in 1,536 well white-walled tissue-culture treated plates. 2,500 cells were plated in 4 µL of Opti-MEM per well using a Multidrop Combi Reagent Dispenser (ThermoFisher).
2; Assay plates were cultured for 24 hours.
3; Control inhibitor (PTC124; final concentration of 50 uM) and compound library (at final concentrations of 460 nM - 57.5 uM) were added to the assay plate using the Kalypsis Pintool Robotic System equipped with 1536 pinheads.
4; Cells were then incubated for 24 hours at 37 degrees C prior to luminescence measurements.
5; In all cases, luminescence was measured using the Dual-Glo Luciferase Reporter Assay System (Promega) following the manufacturer's instructions.
6; Room temperature incubation.
7; Luminescence signal was obtained using the PerkinElmer ViewLux plate reader. Results were normalized to vehicle control (0% activity) and zero RLU (-100% activity).

Activity change, positive = activation, inactive:
CCOC(=O)c1cccc(NC(=O)c2cc(S(=O)(=O)N3CCCC(C)C3)cn2C)c1 (centres undefined)
CCCCOc1ccc(C(=O)Nc2cccc(-c3nc4ccccc4o3)c2C)cc1
O=C(Nc1cc(-c2nc3ccccc3o2)ccc1Cl)c1cc([N+](=O)[O-])ccc1N1CCOCC1
CC(=O)c1ccc(S(=O)(=O)N2CCC(Oc3ccc(-n4cnnn4)cc3)CC2)cc1
COc1ccc(CCNC(=O)c2ccc(-n3c(C)cc4c3CCCC4)cc2)cc1OC
COc1ccc(NC(=O)CCCc2nnc3n(CCC(C)C)c(=O)c4sccc4n23)c(OC)c1
O=C(Nc1cc(C(F)(F)F)ccc1Cl)c1cc2nc(-c3ccc4c(c3)OCO4)cc(C(F)(F)F)n2n1
CC(C)CCNC(=O)CSc1nc2ccccc2nc1Cc1ccc(Cl)cc1
COc1ccc(CCC(=O)NCCc2csc(-c3ccc(Cl)cc3)n2)cc1
CCCN1CN=C(NS(=O)(=O)c2ccc(NC(C)=O)cc2)NC1
CCOC(=O)C1CCCN(S(=O)(=O)c2cc(-c3cc(C)no3)ccc2OC)C1 (centres undefined)
Cc1nn(C(=O)c2c(F)cccc2F)c(C)c1S(=O)(=O)N1CCOCC1
CCSc1nnc2c(n1)OC(c1ccc(OCC(=O)O)cc1)Nc1ccccc1-2 (centres undefined)
COc1ccc(C(=O)Nc2ccc(-n3nncc3-c3ccccc3)cc2)cc1OC
CSc1ccc(NC(=O)Cn2nnnc2-c2ccccc2F)cc1
CCOc1ccc(N(CC)S(=O)(=O)N2CCCC(C(=O)NCc3ccc(SC)cc3)C2)cc1 (centres undefined)
CC(=O)N1CCCc2cc(S(=O)(=O)N3CCC(C(=O)NCc4ccc(F)cc4)CC3)ccc21
COc1ccc(OC)c(-c2noc(N3CCN(c4cc(Cl)ccc4C)CC3)n2)c1
Cc1ccc(NS(=O)(=O)c2ccc3c(c2)CC(=O)N3)cc1Cl
CCCC(=O)Nc1ccc(NC(=O)c2sc3ccccc3c2Cl)cc1
COc1cc(NC(=O)CN2CCN(S(=O)(=O)c3ccc(Br)cc3)CC2)cc(OC)c1
Cc1cc(C)cc(NC(=O)CCCc2nc(-c3ccccc3Cl)no2)c1
COCCNC(=O)c1ccc2c(c1)N=C(C)c1cc(C)ccc1S2
CCC(=O)N1CCc2cc(S(=O)(=O)NC(C(=O)NCCc3ccc(C)cc3)C(C)C)ccc21 (centres undefined)
CCOc1cc(CNC(=O)c2sc3ncnc(N(C)C4CCCCC4)c3c2C)ccc1OC
CCOC(=O)N1CCC(NC(=O)c2cnn(-c3cccc(C)c3)c2C2CCN(C(=O)OC(C)(C)C)CC2)CC1
CCN(CC)c1ccc(NC(=O)CN2C(=O)c3cccnc3Oc3ccc(Cl)cc32)c(C)c1
COc1ccc(-c2c3c(=O)n(C)c(=O)n(C)c3c3c(C)nc4ccccc4n23)cc1
C=C1CCC2[C@](C)(CO)C(O)CC[C@]2(C)C1CC=C1C(=O)OCC1O (some centres undefined)
Cc1ccc(OC(=O)CSc2nnc(-c3cccs3)o2)cc1
CCCS(=O)(=O)Nc1cccc(-c2cn3ccsc3n2)c1
O=C(C1CC1)N1CCc2cc(Br)cc(S(=O)(=O)N3CCN(c4ccccc4F)CC3)c21
COc1cccc(-n2c(=O)c3c(C)c(C(=O)N(C)C)sc3n(CC(=O)NCCc3ccc(OC)c(OC)c3)c2=O)c1
Cc1cccc(S(=O)(=O)c2cn(Cc3ccccc3)c3cc(N4CCOCC4)c(F)cc3c2=O)c1
COc1ccccc1NC(=O)C1=C(C)Nc2nc(SCC(=O)c3ccc(C)cc3)nn2C1c1ccccc1C (centres undefined)
Cn1c(=O)cc(OCC(=O)N2CCN(c3ccccc3)CC2)c2ccccc21
COc1ccc(-c2nc3c4ccccc4n(CC(=O)Nc4ccc(C(C)=O)cc4)c(=O)n3n2)cc1
COc1ccc(Cn2ccn(CC(=O)Nc3cc(C)ccc3C)c(=O)c2=O)cc1
COc1ccc(CCNC(=O)Cn2c(=O)cc(C(F)(F)F)c3c(C)nn(C)c32)c(OC)c1
Cn1c(=O)c(=O)n(C)c2cc(NC(=O)c3ccccc3Br)ccc21
Cc1cccc(N2CCN(C(=O)CCn3c(=O)c4cccn4c4cccnc43)CC2C)c1 (centres undefined)
Cc1cccc(N2CCN(c3ccc(C(=O)O)cc3NC(=O)c3ccccc3F)CC2C)c1 (centres undefined)
O=C(NCC(c1ccc(Cl)cc1)N1CCOCC1)c1ccccc1F (centres undefined)
COc1ccccc1N1CCN(C(CNC(=O)C(=O)NCc2ccc(C)cc2)c2cccnc2)CC1 (centres undefined)
Cc1ccccc1OCCSc1nc2ccc(NC(=O)c3ccco3)cc2s1
COc1ccc(-c2nc(CN3CCC(C(=O)NCc4ccccc4)CC3)c(C)o2)cc1OC
CCCc1nn2c(=O)cc(COC(=O)c3ccc(NC(=O)COc4ccc(F)cc4)cc3)nc2s1
CSc1ccccc1-c1nnc(NC(=O)c2ccc3c(c2)OCCO3)o1
CN(Cc1ccccc1)C(=O)CCS(=O)(=O)c1cc(Br)cc2c1N(C(=O)C1CC1)CC2
Cc1ccc(C(=O)Nc2cc3c(cc2N2CCCC2)n(C)c(=O)c(=O)n3C)cc1
COc1ccc(CNC(=O)COCc2cc(-c3cccs3)on2)cc1OC
COc1cc(-c2cc3n(C)c(C)c(CCC(=O)Nc4ccc(F)cc4)c(=O)n3n2)cc(OC)c1OC
Cc1ccc2nc(-c3ccc(C)c(NC(=O)Cc4ccccc4)c3)oc2c1
Cc1ccc(C)c(Cn2c(C)c(CNCc3ccc(F)cc3)c(C(=O)O)c2C)c1
